A340 absorber: compounds absorbing at 340 nm. compound absorbance at 340 nm, fold over control. fold change at 10 µM. 65,000 tested, under 10 active. AID 708;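 active means at 10 µM dose, initial 340 nm absorbance at least 2 fold that of control wells; inactive means change under 2 fold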;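 further: initial absorbance extrapolated from kinetic A340 decline of NADH oxidation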
Fluor 339 460: intrinsic fluorescence of library compounds, ex339/em460 – biochemical, MLSMR library, data from DPM-DC assay, artefact control, profiling panel. compound autofluorescence, ex339/em460 nm, NADH buffer; active compounds read high; 1 = no-compound wells, NADH background. fluorescence fold increase at 10 µM. 5.5% of 65,000 active;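 active means at 10 µM, mean starting fluorescence two-fold or more over control wells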;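 further: signal is the first read of a kinetic run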
NADH enzymes: inhibition of NAD/NADH coupling enzymes, library profiling; IC50, µM (series often up to 10 µM), for the others: at the top dose inhibition; 0.02% of 65,000 active; coupled PK/LDH NADH assays, four targets;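 active means single-dose screening hits from any of four coupled enzyme assays that gave an IC50 when retested across doses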;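 further: the DPM-DC format reads NADH fluorescence rather than 340 nm absorbance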
Spn MK inh: inhibitors of Streptococcus pneumoniae mevalonate kinase; purified MK, PK/LDH-coupled NADH absorbance 340 nm; inhibition, % at 10 µM; 0.48% of 65,000 active; AID 555;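 active means ranked among the strongest by inhibition in the single 10 µM screen, a fixed top-ranked set picked for dose follow-up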
PMK inhibit: inhibitors of Streptococcus pneumoniae phosphomevalonate kinase | inhibition, % at 10 µM | purified PMK, PK/LDH-coupled NADH absorbance 340 nm | AID 539 | 0.49% of 65,000 active;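 active means top-ranked compounds by inhibition in the single 10 µM screen, taking a fixed number of the strongest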;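 further: 0% = full reaction with DMSO carrier and 100% = background rate without enzyme reaction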
DPM-DC inhibit: blocks S. pneumoniae diphosphomevalonate decarboxylase | AID 556 | purified DPM-DC, PK/LDH coupled NADH fluorescence | calls only at 10 µM | 0.49% of 65,000 active;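 active means the 320 compounds with the highest percent inhibition in the single-dose primary screen, excluding strongly autofluorescent ones, cut at about 32% in these data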;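 further: kinetic rate of NADH fluorescence loss reporting ADP formed by the decarboxylase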
An asterisk follows results filed as active; i = inactive; nt = not tested or not shown. Shown are actives, neighbours in structure and some others; about 6.8% of the full set was active somewhere.

SMILES | A340 absorber | Fluor 339 460 | NADH enzymes | Spn MK inh | PMK inhibit | DPM-DC inhibit
COc1cccc(Oc2coc3c(CN4CCOCC4)c(O)ccc3c2=O)c1 | 1.1 | 3.9* | 9% | 8 | 10 | nt
CCN(CC)C(=O)c1cc2c(=O)n3cccc(C)c3nc2n1C | 1.1 | 5* | 10% | 11 | 9 | nt
CCC(C)NC(=O)c1c(N)n(/N=C/c2ccccn2)c2nc3ccccc3nc12 (centres undefined) | 1.1 | 1.9 | 8% | 0 | 2 | i
CC(C)CCNC(=O)NC(=O)COc1ccccc1C#N | 1 | 1 | 5% | 0 | 4 | i
CN(C)CCNc1oc(COc2ccc(-c3ccccc3)cc2)nc1C#N | 1 | 1.1 | 6% | 10 | 7 | i
Cc1ccn2cc(CCNC(=O)c3ccc(Br)o3)nc2c1 | 1 | 1.1 | 6% | 8 | 9 | i
N#CCCn1c(-c2nonc2NC(=O)c2ccccc2Cl)nc2ccccc21 | 0.99 | 1.6 | 7% | 11 | 9 | i
Cc1ccn2cc(-c3ccc(S(=O)(=O)N4CCOCC4)cc3)nc2c1 | 1.1 | 2.2* | 8% | 5 | 10 | nt
Cc1ccccc1NC(=O)N1C2CCCC1CC(NC(=O)C(C)(C)C)C2 (centres undefined) | 0.96 | 1.1 | 6% | 10 | 7 | i
Nc1c(C(=O)NCCN2CCOCC2)c2nc3ccccc3nc2n1CCc1ccccc1 | 1 | 3.9* | 10% | 13 | 6 | nt
Cc1ccc(CNc2ccc(N3CCOCC3)c(C(=O)O)c2)s1 | 1 | 2.4* | 4% | 3 | 0 | i
CCc1cc2c(=O)c(-c3nc4ccccc4n3C)coc2c(CN2CCOCC2)c1O | 1.2 | 1.3 | 12% | 1 | 6 | i
O=c1oc(-c2cccs2)nc2c1cnn2-c1ccccc1 | 1.1 | 2.2* | 4% | 4 | 4 | nt
O=C1C2CC=CCC2C(=O)N1c1n[nH]c(Cc2ccccc2)n1 (centres undefined) | 1.1 | 1.1 | 0% | 1 | 0 | i
CCc1cc2c(=O)c(-c3cnn(-c4ccccc4)c3)coc2c(CN2CCOCC2)c1O | 0.97 | 2.9* | 9% | 2 | 14 | i
CCOc1ncccc1C(=O)OCC(=O)c1c(N)n(C)c(=O)n(C)c1=O | 1 | 1.1 | 5% | 14 | 0 | i
Cc1cc(-c2ccccc2)n2ncc(C#N)c2n1 | 1.1 | 2.1* | 9% | 7 | 11 | nt
CCOc1ccc(-c2nc(C#N)c(NCC(C)C)o2)cc1 | 1 | 2.4* | 5% | 0 | 9 | nt
CCN1C(=O)C2(C(C(=O)c3ccc(C)o3)=C(O)C(=O)N2CCCN2CCOCC2)c2ccccc21 (centres undefined) | 1.1 | 1.1 | 3% | 0 | 10 | i
Cc1cccc(S(=O)(=O)C(C#N)c2nc3ccccc3nc2N2CCCC2)c1 (centres undefined) | 1.1 | 3.9* | 6% | 0 | 12 | nt
CCN(Cc1cc2cc(OC)ccc2[nH]c1=O)C(=O)Cc1ccc(OC)cc1 | 1 | 2.4* | 1% | 6 | 3 | i
CCc1nn2c(=O)cc(N3CCN(c4cc(C)nc5ccccc45)CC3)nc2s1 | 1.1 | 1.1 | 3% | 8 | 1 | i
CCCCOc1cc(C)nc(NCc2ccccc2)n1 | 1 | 1.1 | 6% | 9 | 9 | i
CCC(C)C(=O)Nc1nnc(-c2cccs2)s1 (centres undefined) | 1.1 | 2.6* | 10% | 0 | 15 | i
CN1CCN(S(=O)(=O)c2ccc(N3CCN(S(=O)(=O)/C=C/c4ccccc4)CC3)nc2)CC1 | 1 | 1.1 | 0% | 0 | 0 | i
CCc1nnc2sc(-c3ccc(NC(=O)c4ccc5c(c4)OCCO5)cc3)nn12 | 1.1 | 3.9* | 4% | 8 | 0 | nt
Cc1sc2nc3ccc(N4CCCCC4)nn3c(=O)c2c1C | 1.1 | 2.4* | 4% | 4 | 7 | i
CCOc1cc(C(=O)N(C)Cc2cc3cc(OC)ccc3[nH]c2=O)cc(OCC)c1OCC | 1 | 1.6 | 6% | 13 | 13 | i
Cc1ccc(-c2nc(C#N)c(NCc3ccco3)o2)cc1 | 1 | 3.7* | 10% | 2 | 18 | nt
CCN(CC)c1ccc(C(=O)OCC(=O)N2CCN(c3ccccc3)CC2)cc1 | 1.1 | 1 | 3% | 0 | 9 | i
